Measured values reported in the emibetuzumab library of Makowski et al. (2022).
The list shows a part of the results. How many sequences the whole screen found active is unknown.

B1: VH:VL chains; a variant is named by its letters at X, in order (parent)
chain 1: QVQLVQSGAEVKKPGASVKVSCKASGYTFTDYXMHWVRQAPGQGLEWMGXVNPNXXXTTYNQKFEGRVTMTTDTSTSTAYMELRSLRSDDTAVYYCARXNXLDXWGQGTTVTVSS
chain 2: DIQMTQSPSSLSASVGDRVTITCSVSSSVSSIYLHWYQQKPGKAPKLLIYSTSNLASGVPSRFSGSGSGTDFTLTISSLQPEDFATYYCQVYSGYPLTFGGGTKVEIK

Variants of: B1
Assay: yeast display scFab, FACS + sequencing
Settings: with MET
Method in brief: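 Round-3 sorted and input populations from a heavy-chain CDR mutant scFab yeast library were deep sequenced in two replicates. Sorting used FACS on cells labelled for 3 h at room temperature with 1 nM HGFR-Fc and anti-Myc in PBSB with 1% milk, keeping the top 50% antigen-positive cells. Any sequence seen in both antigen-positive samples was called a binder, while one seen only in the input was called a non-binder.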
For DGGRGDGA, the antigen binding call was “no binding”.
AKTGNDVA was tested, and the antigen binding call was “no binding”.
DRAGDSLD was tested, and the antigen binding call was “no binding”.
For YRAGDALD, the antigen binding call was “binds”.
DRREDALD was tested, and the antigen binding call was “binds”.
For DRAGDALD, the antigen binding call was “binds”.
With YRAEGALD the antigen binding call was “binds”.
With DTTGSALD the antigen binding call was “no binding”.
For DAGAADVV, the antigen binding call was “no binding”.
DRGGDDVD was tested, and the antigen binding call was “no binding”.
YRAGGDAD was tested, and the antigen binding call was “binds”.
For YATAADAD, the antigen binding call was “no binding”.
In the case of ARRTDVAD, the antigen binding call is reported as “binds”.
With YTGGNDAD the antigen binding call was “no binding”.
In the case of VGGGGAAD, the antigen binding call is reported as “no binding”.
With YRRRGVAD the antigen binding call was “binds”.
With AARADSAD the antigen binding call was “no binding”.
With AREGDAGD the antigen binding call was “no binding”.
With VRRRGAAD the antigen binding call was “binds”.
FERRAFGY was tested, and the antigen binding call was “no binding”.
In the case of YRRRGAAD, the antigen binding call is reported as “binds”.
YRRKGDAD was tested, and the antigen binding call was “no binding”.
For YRRRGDAD, the antigen binding call was “binds”.
For YRRGGAAD, the antigen binding call was “binds”.
For AAARNFLF chain 1 V68I, the antigen binding call was “no binding”.
In the case of SEARSSAS, the antigen binding call is reported as “no binding”.
For DEGGTDSF, the antigen binding call was “no binding”.
With VKGASDVV the antigen binding call was “no binding”.
DTGGGAGA was tested, and the antigen binding call was “no binding”.
YKGRGYAA was tested, and the antigen binding call was “binds”.
With VRGRGYAA the antigen binding call was “binds”.
With VRGRGFAA the antigen binding call was “no binding”.
With YRGKGYAA the antigen binding call was “binds”.
With YKGRGYVA the antigen binding call was “no binding”.
VRGTGYAS was tested, and the antigen binding call was “no binding”.
For YRGRGYAA, the antigen binding call was “binds”.
With VTTRAASV the antigen binding call was “no binding”.
SREEGFSV was tested, and the antigen binding call was “no binding”.
For YEGRGDVA, the antigen binding call was “no binding”.
In the case of YGGGGAVA, the antigen binding call is reported as “no binding”.
For YGGRGAVA, the antigen binding call was “binds”.
VRAGGDLA was tested, and the antigen binding call was “no binding”.
YRGRGVAA was tested, and the antigen binding call was “binds”.
For VTGRGDLA, the antigen binding call was “no binding”.
For YRAGGYAA, the antigen binding call was “binds”.
With VRGRGDLA the antigen binding call was “binds”.
With SETKGDVY the antigen binding call was “no binding”.
In the case of DREEGFSV, the antigen binding call is reported as “no binding”.
With AAGGDYVF the antigen binding call was “no binding”.
For VTEGDAGD, the antigen binding call was “no binding”.
For VERRGSWS, the antigen binding call was “no binding”.
With YRRRGSWS the antigen binding call was “binds”.
In the case of YERRGSWS, the antigen binding call is reported as “no binding”.
YRRRGYSS was tested, and the antigen binding call was “binds”.
YAKADYSS was tested, and the antigen binding call was “no binding”.
For YRRGGAWS, the antigen binding call was “binds”.
For YRRRGAWS, the antigen binding call was “binds”.
VTRGDVWV was tested, and the antigen binding call was “no binding”.
With VTGTGDVV the antigen binding call was “no binding”.
SEGTGAGV was tested, and the antigen binding call was “no binding”.
For SKERGDLV, the antigen binding call was “no binding”.
For YRRRGSLS, the antigen binding call was “binds”.
In the case of SKTKSDGS, the antigen binding call is reported as “no binding”.
In the case of YRRRGSSS, the antigen binding call is reported as “binds”.
With YRRRGAAS the antigen binding call was “binds”.
With SKRRGSLS the antigen binding call was “binds”.
In the case of VETEGAGA, the antigen binding call is reported as “no binding”.
In the case of SREAADGV, the antigen binding call is reported as “no binding”.
For AETTDSWV, the antigen binding call was “no binding”.
With FGATSVSF the antigen binding call was “no binding”.
For SARTDFWF, the antigen binding call was “no binding”.
For ARAETDVY, the antigen binding call was “no binding”.
With YRRRSSSS the antigen binding call was “binds”.
For DARGGSSS, the antigen binding call was “no binding”.
In the case of YRRRGSVS, the antigen binding call is reported as “binds”.
YRRRGALS was tested, and the antigen binding call was “binds”.
YRRRGSAS was tested, and the antigen binding call was “binds”.
For VTEENDGY, the antigen binding call was “no binding”.
FAEGDDVY was tested, and the antigen binding call was “no binding”.
With ATTKSDVA the antigen binding call was “no binding”.
In the case of YARETDGA, the antigen binding call is reported as “no binding”.
DAGAADGA was tested, and the antigen binding call was “no binding”.
With YRRRGASS the antigen binding call was “binds”.
YRRRGSGS was tested, and the antigen binding call was “binds”.
With DAEATDVA the antigen binding call was “no binding”.
YREKGAGD was tested, and the antigen binding call was “binds”.
For VAEKGAGD, the antigen binding call was “no binding”.
YRAKGSGD was tested, and the antigen binding call was “binds”.
With YRAGTSGD the antigen binding call was “binds”.
For YKEKGAVD, the antigen binding call was “no binding”.
For YRAKGAGD, the antigen binding call was “binds”.
For DGGEGVVY, the antigen binding call was “no binding”.
With AKRGAFAD the antigen binding call was “no binding”.
In the case of VGGKNSVD, the antigen binding call is reported as “no binding”.
With VKGRADAD the antigen binding call was “no binding”.
YRRKGAGD was tested, and the antigen binding call was “binds”.
For YRAGSSGD, the antigen binding call was “binds”.
For YAAGASVD, the antigen binding call was “no binding”.
YRAGASGD was tested, and the antigen binding call was “binds”.
VKEADDVA was tested, and the antigen binding call was “no binding”.
For YREGGSLD, the antigen binding call was “binds”.
With VTEGGSVD the antigen binding call was “no binding”.
For YRGRTSLD, the antigen binding call was “binds”.
In the case of DAEGGSLD, the antigen binding call is reported as “no binding”.
For YRERSSLD, the antigen binding call was “binds”.
For YREGGSVD, the antigen binding call was “binds”.
In the case of VTTKSDVF, the antigen binding call is reported as “no binding”.
In the case of AETKGDVY, the antigen binding call is reported as “no binding”.
For SAGEGDGV, the antigen binding call was “no binding”.
With FKKRGAWS the antigen binding call was “binds”.
In the case of YKTRSAWS chain 1 M48I, the antigen binding call is reported as “no binding”.
AKKRGAWS was tested, and the antigen binding call was “binds”.
In the case of VKEKGAWS, the antigen binding call is reported as “no binding”.
AERRGSWS was tested, and the antigen binding call was “no binding”.
With FAKRGAWS the antigen binding call was “no binding”.
In the case of VKKRGAWS, the antigen binding call is reported as “binds”.
With FKTEGFVS the antigen binding call was “no binding”.
In the case of YARGADGS, the antigen binding call is reported as “no binding”.
For AAKRGSWV, the antigen binding call was “no binding”.
With YKRGAAWS the antigen binding call was “binds”.
For VKEKGAWV, the antigen binding call was “no binding”.
With DATGGDVF the antigen binding call was “no binding”.
YERTTDLS was tested, and the antigen binding call was “no binding”.
VGGTSDGD was tested, and the antigen binding call was “no binding”.
For VTEEGDWV, the antigen binding call was “no binding”.
For ATKGAAVA, the antigen binding call was “no binding”.
For YEKGGAWS, the antigen binding call was “no binding”.
For YKKRGAWS, the antigen binding call was “binds”.
With VTTKSAGV the antigen binding call was “no binding”.
With DAEATSLV the antigen binding call was “no binding”.
With YRRGSSAA the antigen binding call was “binds”.
In the case of YRRGGSAA, the antigen binding call is reported as “binds”.
In the case of VTGEDDVD, the antigen binding call is reported as “no binding”.
For VAARGAAV, the antigen binding call was “no binding”.
VKAGGDAV was tested, and the antigen binding call was “no binding”.
For VKARGSAF, the antigen binding call was “binds”.
In the case of VKARGSAV, the antigen binding call is reported as “binds”.
In the case of VKGRASAF, the antigen binding call is reported as “no binding”.
With VAARGDAA the antigen binding call was “no binding”.
VKAGDAAV was tested, and the antigen binding call was “no binding”.
In the case of VKARGAAV, the antigen binding call is reported as “binds”.
In the case of VEEEGSAV, the antigen binding call is reported as “no binding”.
